Here are results for 35 molecules from PubChem BioAssay AID1035475 (Broad Institute, 2014).

Molecules are shown by their SMILES. Potency and affinity values are given separately. Inconclusive results are not listed. Entries that show only a call come without a potency. The source made the active and inactive calls.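 How the source made its calls: active means fluorescent signal drops by 40% or more, counted as a hit; inconclusive means no clear call, values can overlap the other calls; inactive means the rest, including any activity in the opposite direction.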

The assay is described as follows: blockers of FN fibrillogenesis by fibroblasts – AH1F cells, Alexa488-FN fluorescence, cherry-picks, dose response (AID 1035475).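 Further: AH1F fibroblasts incorporating labeled fibronectin into their extracellular matrix.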 Conditions: Alexa488-fibronectin deposition fluorescence, overnight; series mostly up to 35 µM.
`C[C@H]1CN([C@@H](C)CO)C(=O)c2cc(NC(=O)CCCN(C)C)ccc2O[C@H]1CN(C)Cc1ccc(-c2ccccc2)cc1`: the outcome was inactive.
On to `COc1cccc(CN2CCN(C(=O)c3ccc(-c4ccccc4)cc3)CC2)c1OC`, for which the molecule was called inactive.
Regarding `Cc1ccc(CS(=O)Cc2ccc(C(=O)NC3CCCC(C)C3C)o2)cc1` (stereo not given), the call was inactive.
Turning to `CCC(C)(C)NC(=O)C(OC(=O)c1ccco1)c1ccccc1OC` (stereo not given), the molecule was called inactive.
`Fc1cnc(N2CCN(c3ccccc3)CC2)nc1N1CCN(c2ccccc2)CC1`: the outcome was inactive.
For `O=C(c1cccnc1)N1C[C@@H]2[C@H](c3ccccc31)[C@H](CO)N2CC1CCCC1`, the outcome was inactive.
To `Cc1ccc([N+](=O)[O-])cc1NC(=O)CN(C(=O)c1ccccc1Cl)C1CCCCC1` belongs “inactive”; to `c1ccc2[nH]c(SCc3cn4cccnc4n3)nc2c1`, “inactive”.
To `O=C(NCCS(=O)(=O)N1CCN(c2ccc(F)cc2)CC1)c1ccc(Br)o1` belongs “inactive”; to `C[C@H](O)C#Cc1ccc2c(c1)O[C@@H](CN(C)C)[C@H](C)CN([C@@H](C)CO)S2(=O)=O`, “inactive”.
The value for `C[C@@H]1CN([C@H](C)CO)C(=O)c2cc(NC(=O)C3CCCCC3)ccc2O[C@@H]1CN(C)Cc1ccc(-c2ccccc2)cc1` was “inactive”; that for `CO[C@@H]1CN(C)C(=O)c2cc(NC(=O)Nc3cc(Cl)cc(Cl)c3)ccc2OC[C@H](C)NC[C@@H]1C` was “inactive”.
For the molecule `CO[C@H]1CN(C)C(=O)c2cc(NC(=O)Nc3ccc(Cl)c(Cl)c3)ccc2OC[C@@H](C)NC[C@H]1C`, the call was inactive.
With `C[C@@H]1CN([C@@H](C)CO)C(=O)c2cc(-c3ccccc3)cnc2O[C@@H]1CN(C)Cc1ccccc1`, the result was inactive.
Turning to `CO[C@H]1CN(C)C(=O)c2cc(NC(=O)Nc3cc(Cl)cc(Cl)c3)ccc2OC[C@@H](C)NC[C@H]1C`, the call was inactive.
As for `CO[C@H]1CN(C)C(=O)c2ccc(NC(=O)Nc3ccc(Cl)c(Cl)c3)cc2OC[C@H](C)NC[C@H]1C`, the result was inactive.
Consider `C[C@@H]1CN([C@H](C)CO)C(=O)c2cc(-c3ccccc3)cnc2O[C@H]1CN(C)C(=O)c1cccc(F)c1`, for which the call was inactive.
Consider `CC1CN(C(=O)c2cc3c(=O)n4ccccc4nc3n2C)CC(C)O1` (stereo not given), for which the molecule was classed as inactive.
`C[C@H]1CN([C@@H](C)CO)C(=O)c2cc(-c3ccccc3)cnc2O[C@@H]1CN(C)Cc1ccccc1`: the result was inactive.
To `COCC(=O)Nc1ccc2c(c1)C(=O)N(C)[C@H]1CC[C@@H](CC(=O)NCc3ccccc3Cl)O[C@@H]1CO2` belongs “inactive”.
With `COC(=O)C[C@H]1CC[C@H]2[C@@H](COc3ccc(NC(=O)Cc4cccs4)cc3C(=O)N2C)O1`, the molecule was called inactive.
The value for `CO[C@@H]1CN(C)C(=O)c2ccc(NC(=O)c3ccc(-c4ccccc4)cc3)cc2OC[C@@H](C)NC[C@@H]1C` was “inactive”; that for `CC(C)(C)[S@@](=O)N1Cc2cc(C(=O)NCc3ccccc3F)nc(-c3cccc(-c4ccncc4)c3)c2[C@H]1CCO` was “inactive”.
On to `C[C@H](O)C#Cc1ccc2c(c1)O[C@H](CN(C)C)[C@H](C)CN([C@H](C)CO)S2(=O)=O`, for which the outcome was inactive.
As for `COC(=O)C[C@@H]1CC[C@@H]2[C@H](COc3ccc(NC(=O)Cc4cccs4)cc3C(=O)N2C)O1`, the call was inactive.
As for `N#C[C@H]1[C@@H](c2ccccc2C2=CCCCC2)[C@@H](CO)N1S(=O)(=O)c1ccccc1`, the molecule was classed as inactive.
As to `CO[C@@H]1CN(C)C(=O)c2ccc(NC(=O)c3ccc(-c4ccccc4)cc3)cc2OC[C@H](C)NC[C@H]1C`, the molecule was classed as inactive.
Regarding `C[C@@H]1CN([C@H](C)CO)C(=O)c2cc(-c3ccccc3)cnc2O[C@@H]1CN(C)Cc1ccccc1`, the call was inactive.
With `O=C(C[C@@H]1C[C@@H]2c3cc(NC(=O)c4ccc5c(c4)OCO5)ccc3O[C@@H]2[C@@H](CO)O1)NCc1ccc(Oc2ccccc2)cc1`, the result was inactive.
Regarding `Cc1ccc(O)c(-c2cc(-c3cccc(Br)c3)n[nH]2)c1`, the result was inactive.
Consider `CN(C)C(=O)c1ccc(-c2ccc3c(c2)[C@@H]2[C@@H](CCN2C(=O)c2ccc(F)cc2)[C@@H](CO)N3C)cc1`, for which the molecule was classed as inactive.
For the molecule `O=C(Nc1ccccc1F)N1C[C@@H]2[C@H](c3ccccc31)[C@@H](CO)N2C(=O)C1CC1`, the molecule was classed as inactive.
For the molecule `O=S(=O)(c1ccccc1F)N1CC[C@@H]2[C@H]1c1cc(-c3cccc(F)c3)ccc1N[C@@H]2CO`, the molecule was classed as inactive.
To `OC(CNC1CCCc2ccccc21)COc1c(Cl)cccc1Cl` (stereo not given) belongs “inactive”; to `Cc1cc(C)c(S(=O)(=O)Nn2cnnc2)c(C)c1`, “inactive”.
